Results on 21 molecules are retold here after PubChem BioAssay (NCATS).

Records with an inconclusive call do not appear. Values without a mark were called inactive. Active and inactive are the calls of the source. Calls come from the whole dose curve; as a rule, active = well fitted curve in the direction sought with a large enough effect; inconclusive = small, poorly fitted or top-dose-only effect, or another doubt; inactive = no such curve, though single readings can be large; an effect the other way counts as inactive or inconclusive.

Experiment [1] in a line: qHTS of pediatric cancer cell lines to identify multiple opportunities for drug repurposing: Primary screen for A673 cells (AID 1347092). Note: nearly all actives have a fitted effect of over 45% in size. Note: potency is the fitted concentration of half-maximal effect. The method in brief: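 A673 cells (500-1,000 cells/well in growth media) were pre-incubated 5 h at 37 degrees C, then exposed to compounds for 48 h. Viability was read as CellTiter-Glo luminescence; concentration-response curves came directly from the primary screen.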
In general terms: In qHTS, concentration-response curves come from the screen itself.

Experiment [2] is described as follows: qHTS of pediatric cancer cell lines to identify multiple opportunities for drug repurposing: Primary screen for SK-N-MC cells (AID 1347093). Note: potency is the fitted concentration of half-maximal effect. The method in brief: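 Metabolically active cells were quantified by ATP-dependent luminescence (CellTiter-Glo, 15 min at room temperature) following 48 h treatment. Cells had been plated at 500-1,000 per well and settled for 5 h beforehand.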

A short description of experiment [3]: qHTS of pediatric cancer cell lines to identify multiple opportunities for drug repurposing: Primary screen for BT-37 cells (AID 1347094). Note: series mostly up to about 57 µM. The gist of the method:
(§1)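 Cells plated at 500-1,000/well in growth medium, compounds added after 5 h. MIPE tested at 11 points (from 0.78 nM), NPC at 8 points (from 0.59 nM). CellTiter-Glo luminescence after 48 h; concentration-response curves from primary screen.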

The nature of experiment [4]: qHTS of pediatric cancer cell lines to identify multiple opportunities for drug repurposing: Primary screen for NB-EBc1 cells (AID 1347095). The gist of the method: as §1
Experiment [5] in a line: qHTS of pediatric cancer cell lines to identify multiple opportunities for drug repurposing: Primary screen for U-2 OS cells (AID 1347096). Note: nearly all actives have a fitted effect of over 50% in size. The method in brief: (§2)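 Cells (500-1,000/well) rested 5 h, then received compounds for 48 h; metabolically active cells were measured by CellTiter-Glo luminescence. Final concentrations spanned up to 46 µM (MIPE, 11-point) or 0.59 nM-46 µM (NPC, 8-point) in primary screens, 11-point in follow-ups.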

Experiment [6] is described as follows: qHTS of pediatric cancer cell lines to identify multiple opportunities for drug repurposing: Primary screen for Saos-2 cells (AID 1347097). Note: nearly all actives have a fitted effect of over 40% in size. Note: potency is the fitted concentration of half-maximal effect. The method in brief: as §1
Experiment [7] is described as follows: qHTS of pediatric cancer cell lines to identify multiple opportunities for drug repurposing: Primary screen for SK-N-SH cells (AID 1347098).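 Note: DMSO served as neutral control and bortezomib at 2.3 µM as positive control; nearly all actives have a fitted effect of over 65% in size.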 The gist of the method:
as §2

Experiment [8] is described as follows: qHTS of pediatric cancer cell lines to identify multiple opportunities for drug repurposing: Primary screen for NB1643 cells (AID 1347099). Note: nearly all actives have a fitted effect of over 50% in size. Note: potency is the fitted concentration of half-maximal effect. The gist of the method:
as §1

A short description of experiment [9]: qHTS of pediatric cancer cell lines to identify multiple opportunities for drug repurposing: Primary screen for LAN-5 cells (AID 1347100). The method in brief:
as §2

Experiment [10] is described as follows: qHTS of pediatric cancer cell lines to identify multiple opportunities for drug repurposing: Primary screen for BT-12 cells (AID 1347101). Note: nearly all actives have a fitted effect of over 25% in size. Note: potency is the fitted concentration of half-maximal effect. The gist of the method:
as §2

As to `C[C@H](NC(CCc1ccccc1)C(=O)O)C(=O)N1CCC[C@H]1C(=O)O` (stereo partly drawn), the Potency entry in experiment [1], in experiment [2], in experiment [3], in experiment [4], in experiment [5] and in experiment [6] was “inactive” each time. Besides, the Potency entry in [7], in [8], in experiment [9] and in experiment [10] was “inactive” in each case.
For the molecule `CCCn1cnc2c1c(=O)n(CCCCC(C)=O)c(=O)n2C`, the Potency entry in experiment [1], in experiment [2], in experiment [3], in experiment [4], in [5] and in experiment [6] was “inactive” throughout. In addition, the Potency entry in experiment [7], in experiment [8], in [9] and in [10] was “inactive” in each case.
For `O=c1cc[nH]c(=S)[nH]1`, the Potency in experiment [1] is 0.001 µM (active); in experiment [2], 2.66 µM (active); in experiment [8] it was 0.001 µM (active). In addition, the Potency result in [3], in experiment [4], in [5], in experiment [6], in experiment [7] and in experiment [9] was “inactive” each time. Further, in experiment [10], the Potency result is “inactive”.
In the case of `C=CCn1c(=O)n([C@@H]2O[C@H](CO)[C@@H](O)[C@H]2O)c2nc(N)[nH]c(=O)c21`, the Potency entry in [1], in experiment [2], in experiment [3], in experiment [4], in experiment [5] and in experiment [6] was “inactive” in each case. Further, the Potency entry in experiment [7], in experiment [8], in [9] and in experiment [10] was “inactive” throughout.
For `CC(C)(C)C(=O)NCCCC(=O)O`, the Potency entry in experiment [1], in [2], in experiment [3], in experiment [4], in experiment [5] and in experiment [6] was “inactive” in each case. For the same molecule, the Potency result in [7], in [8], in experiment [9] and in experiment [10] was “inactive” each time.
As for `CC1CC(OC(=O)C(O)c2ccccc2)CC(C)(C)N1C` (stereo not drawn), the Potency result in experiment [1], in [2], in [3], in experiment [4], in experiment [5] and in experiment [6] was “inactive” throughout. In addition, the Potency result in experiment [7], in experiment [8], in experiment [9] and in experiment [10] was “inactive” throughout.
`O=C1NS(=O)(=O)c2ccccc21`: the Potency entry in experiment [1], in experiment [2], in experiment [3], in experiment [4], in experiment [5] and in experiment [6] was “inactive” each time. Besides, the Potency entry in [7], in experiment [8], in experiment [9] and in experiment [10] was “inactive” throughout.
With `CC(O)CN(CCN(CC(C)O)CC(C)O)CC(C)O` (stereo not drawn), the Potency result in experiment [1], in [2], in experiment [3], in experiment [4], in experiment [5] and in [6] was “inactive” each time. Besides, the Potency result in [7], in experiment [8], in [9] and in experiment [10] was “inactive” throughout.
As for `C[C@@H](O)[C@H](N)C(=O)O`, the Potency entry in experiment [1], in [2], in [3], in [4], in [5] and in experiment [6] was “inactive” in each case. The Potency result in [7], in experiment [8], in experiment [9] and in [10] was “inactive” in each case.
On to `CCC(=O)Nc1ccc(O)cc1`, for which the Potency entry in [1], in experiment [2], in experiment [3], in experiment [4], in experiment [5] and in experiment [6] was “inactive” throughout. The Potency result in experiment [7], in [8], in experiment [9] and in experiment [10] was “inactive” each time.
As for `CN(N=O)C(=O)N[C@@H]1[C@@H](O)[C@H](O)[C@@H](CO)O[C@@H]1O`, the Potency entry in experiment [1], in [2], in [3], in experiment [4], in experiment [5] and in experiment [6] was “inactive” each time. The Potency entry in [7], in experiment [8], in experiment [9] and in experiment [10] was “inactive” in each case.
`CN1CCC[C@@H]1Cc1c[nH]c2ccc(CCS(=O)(=O)c3ccccc3)cc12`: the Potency entry in experiment [1], in experiment [2], in experiment [3], in [4], in experiment [5] and in experiment [6] was “inactive” in each case. Further, the Potency entry in experiment [7], in experiment [8], in [9] and in experiment [10] was “inactive” each time.
Consider `O=c1[nH]cnc2c1ncn2[C@@H]1O[C@H](CO)[C@@H](O)[C@H]1O`, for which the Potency result in experiment [1], in [2], in [3], in [4], in experiment [5] and in experiment [6] was “inactive” each time. In addition, the Potency result in experiment [7], in [8], in experiment [9] and in experiment [10] was “inactive” each time.
With `CO/N=C(\C(=O)N[C@@H]1C(=O)N2C(C(=O)O)=C(CSc3nc(=O)c(O)nn3C)CS[C@H]12)c1csc(N)n1`, the Potency result in experiment [1], in [2], in experiment [3], in experiment [4], in experiment [5] and in experiment [6] was “inactive” in each case. In addition, the Potency result in experiment [7], in [8], in experiment [9] and in [10] was “inactive” each time.
Regarding `CCCCOc1cc(C(=O)OCCN(CC)CC)ccc1N`, the Potency result in experiment [1], in experiment [2], in experiment [3], in experiment [4], in [5] and in [6] was “inactive” each time. The Potency entry in [7], in [8], in experiment [9] and in experiment [10] was “inactive” throughout.
With `CCOC(=O)c1ccc(O)cc1`, the Potency entry in experiment [1], in [2], in experiment [3], in [4], in experiment [5] and in [6] was “inactive” throughout. Also, the Potency result in [7], in [8], in experiment [9] and in experiment [10] was “inactive” each time.
For `O=C(O)COc1nn(Cc2ccccc2)c2ccccc12`, the Potency entry in [1], in experiment [2], in [3], in [4], in experiment [5] and in experiment [6] was “inactive” each time. The Potency result in experiment [7], in experiment [8], in experiment [9] and in experiment [10] was “inactive” throughout.
For the molecule `CCCCC/C(C=O)=C\c1ccccc1`, the Potency result in experiment [1], in experiment [2], in [3], in [4], in experiment [5] and in [7] was “inactive” each time. The Potency entry in experiment [8] and in experiment [9] was “inactive” in each case. Besides, the values for the Potency in experiment [6] and in [10] were 53.1 µM (active) and 0.155 µM (active), respectively.
Take `CCCCC(CC)COC(=O)c1ccccc1O` (stereo not drawn): the Potency entry in experiment [1], in experiment [2], in experiment [3], in experiment [4], in [5] and in experiment [7] was “inactive” throughout. Besides, the Potency result in experiment [8], in [9] and in [10] was “inactive” in each case.
As to `Oc1cn2c(n1)Nc1ccc(Cl)c(Cl)c1C2`, the Potency result in experiment [1], in experiment [2], in [3], in experiment [4], in [5] and in experiment [7] was “inactive” throughout. The Potency entry in experiment [8], in [9] and in experiment [10] was “inactive” throughout.
As for `CC(=O)Nc1ccc(/C=N/NC(N)=S)cc1`, the Potency entry in experiment [1], in [2], in [3], in [4], in experiment [5] and in experiment [6] was “inactive” throughout. The Potency result in experiment [7], in [8], in experiment [9] and in [10] was “inactive” each time.
